Assay outcomes (PubChem BioAssay)
A selection: hits, their analogues and other compounds. The true share with any hit is near 19%.
Pf growth 96h: inhibits malaria parasite growth, 96 h | 6.9% of 320,000 active | P. falciparum luciferase reporter growth, 96 h | AID 504834 | Potency, µM (doses to about 28.7 µM), inactives show top-dose activity change, negative = inhibition, actives largely listed as inhibitors; also: potency is read from the fitted curve at half-maximal effect; % is scaled to controls: 0 for no effect and ±100 for the full control effect
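96 h incubation, 37 C, 5% CO2, of luciferase-reporter P. falciparum-infected RBCs (2% hematocrit, 0.05% parasitemia final) with test compounds; endpoint luminescence.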
MARV entry inh: Marburg virus entry inhibition; Marburg virus pseudotyped entry inhibition, cell reporter; Potency, µM (highest dose often 37.8 µM), inactives show at the top dose activity change, negative = inhibition, most hits filed as inhibitors; 1.8% of 300,000 active; AID 540276; calls by dose curve; tested in HEK293 cells; also: potency is read from the fitted curve at half-maximal effect; % is scaled to controls: 0 for no effect and ±100 for the full control effect
Pf growth 48h: P. falciparum growth inhibition at 48 hours (one generation) | 5.9% of 310,000 active | Potency, µM (series often up to 28.7 µM), inactives show top-dose activity change, negative = inhibition, usual class: inhibitors | AID 504832 | P. falciparum luciferase growth in erythrocytes, 48 h; also: potency is read from the fitted curve at half-maximal effect; % is scaled to controls: 0 for no effect and ±100 for the full control effect
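Erythrocytes infected with P. falciparum carrying an integrated firefly luciferase reporter (2% hematocrit, 0.1% parasitemia final) were exposed to compounds in RPMI 1640 with 0.5% Albumax at 37 C, 5% CO2. Growth inhibition was scored as reduced luminescence.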
LASV entry inh: Lassa virus entry inhibition. Lassa virus pseudotype entry inhibition, cell reporter. Potency, µM (doses to about 37.9 µM), inactives show at the top dose activity change, negative = inhibition, hits mostly inhibitors. 1.2% of 300,000 active; calls by dose curve; tested in HEK293 cells; also: potency is read from the fitted curve at half-maximal effect; % is scaled to controls: 0 for no effect and ±100 for the full control effect; nearly all actives have a fitted effect of over 50% in size
CHX counter: affects cycloheximide protein synthesis inhibition readout, counter-screen. cell reporter, cycloheximide protein synthesis inhibition counterscreen. max response, %. 12% of 300,000 active. AID 2314; in the data active = max response mostly above about 13%, no sharp cut-off; inactive = mostly below about 14%; also: read at 38.3 µM for the half of the compounds with a filed dose; 0% is about no effect
Shiga inhibitor: Shiga toxin inhibition; Vero cells, Shiga toxin protein synthesis inhibition reporter; 9.2% of 290,000 active; inhibition, % at 38.7 µM; AID 2315; in the data active = inhibition mostly above about 28%, no sharp cut-off; inactive = mostly below about 43%; also: 0% is about no effect
Starred values were filed as active, the others as inactive; i = inactive; ? = inconclusive; . = not tested or not shown; + = active, no number; [ ] = dose if it differs, or a comment. Unless noted, calls follow the shape of the dose curve; as a rule, active = well fitted inhibition curve with a large enough effect; inconclusive = small, poorly fitted or top-dose-only effect, or another doubt; inactive = no such curve, though single readings can be large or run the other way.

SMILES	Pf growth 96h	MARV entry inh	Pf growth 48h	LASV entry inh	CHX counter	Shiga inhibitor
CC1=CC2C(C(O)CC3(C)C2CC(C)C32OCOC23COCO3)C2(C)C/C(=C\O)C(=O)C=C12 (centres undefined)	.	7.9µM*	.	?	.	.
COc1ccc(C2NCc3ccc4c(c3-n3cccc32)OCO4)cc1O (centres undefined)	.	0.63µM*	6.6µM*	?	-3	-8
COCCCNC(=O)c1cc(-c2cccnc2)nc2ccccc12	?	9%[46.1 µM]	11%	-15%[46.1 µM]	-2	-3
Cc1cc(S(=O)(=O)N2CCCC2)ccc1OCC(=O)NCc1ccccn1	-1%	-12%[46.1 µM]	-11%	0%	-10	-4
CCOC(=O)C1(Cc2cccc(Cl)c2)CCCN(C(=O)CCNC(C)=O)C1 (centres undefined)	?	1%	25%	15%	1	8
Cc1nnc(NC(=O)c2ccc3ccccc3c2)s1	8%	?	189%	-2%[46.1 µM]	31*	74*
Cc1ccc2c(CC(=O)NNC(=O)c3ccccc3)coc2c1	7%	2%	11%	3%	1	14
O=C(NCCc1c[nH]c2ccccc12)C(=O)NCC1OCCCN1S(=O)(=O)c1cc(F)ccc1F (centres undefined)	3.3µM*	?	13µM*	?	-2	3
CC(=O)N1N=C(c2ccccc2)CC1c1ccccc1 (centres undefined)	?	15%	3%	?	1	-11
CCC(=O)N1CCN(c2nc(-c3ccc(Cl)cc3)cs2)CC1	-7%	6%	10%	13%	35*	63*
O=C(N/N=C/c1cccc2ccccc12)c1cccc(F)c1	0%	-1%[46.1 µM]	?	11%[46.1 µM]	63*	79*
Cn1c(Cl)c(C(=O)Nc2ccccc2)c2ccccc21	51%	-2%	7%	-9%	23*	41*
COc1cnn(-c2ccccc2)c(=O)c1N(C)C	34%	13%	5%	5%	10	7
C=C(C)COc1ccc(-c2nc(N)ncc2-c2ccc(OC)cc2)c(O)c1	-6%	-3%	?	.	-6	-2
Cc1cc(O)ccc1N/C=C1\CCCC1=O	?	-6%	53%	-3%	13*	42*
Cc1c(C(=O)NCC(c2ccco2)N2CCCC2)sc2ccccc12 (centres undefined)	.	11µM*	.	-1%[46.1 µM]	.	.
COC(=O)c1cc(NC(=O)CC2C(=O)NCCN2C(=O)c2ccccc2)cc(C(=O)OC)c1 (centres undefined)	26%	27%	-6%	3%	0	-13
Cc1ccc(-c2ccc(SCC(=O)N3CCCc4ccccc43)nn2)cc1	?	-10%	32%	5%	24*	52*
Cc1ccc(NC(=O)c2cc(-c3ccc4c(c3)OCO4)on2)cc1C	-21%	12%[46.1 µM]	24%	?	-1	-7
O=C(Nc1cc(Cl)ccc1Cl)c1ccco1	2%	10%	-10%	-3%	0	.
O=C(Oc1ccc(N2C(=O)CCC2=O)cc1)c1ccco1	25%[5.75 µM]	20%	-7%	?	0	-3
CC(C)(C)n1ncc2c(=O)n(CC(=O)N3CCCc4ccccc43)cnc21	1.9µM*	7%	-2%	-1%	-3	18
CCc1nc2ccccc2c(=O)n1/N=C/c1ccc(Cl)cc1	.	-4%[46.1 µM]	.	6%	.	.
CCCCc1cc(=O)oc2cc(OCC(=O)Nc3ccccn3)ccc12	45%	.	81%	.	40*	98*
C/C(=C\c1csc(C)n1)[C@@H]1C[C@@H]2O[C@]2(C)CCC[C@H](C)[C@H](O)[C@@H](C)C(=O)C(C)(C)[C@@H](O)CC(=O)O1	?	.	0.0013µM*	.	.	.
SMILES	Pf growth 96h	MARV entry inh	Pf growth 48h	LASV entry inh	CHX counter	Shiga inhibitor
C=CCNS(=O)(=O)c1ccc(OC)c(C)c1	.	-13%	0%	?	-1	-4
O=C1COc2ccc(-c3cc(-c4ccc(F)cc4)c4c(n3)-c3ccccc3OC4)cc2N1	.	?	.	11%[46.1 µM]	.	.
Cc1ccc(OCC(=O)Nc2ccc(-c3nc4ccc(C)cc4o3)cc2)cc1	.	?	.	?	34*	80*
COc1ccccc1NC(=O)Cc1csc(NC(=S)Nc2ccccc2)n1	59%	?	-7%	-25%	-4	-15
COc1cccc(C(=O)N2CCN(Cc3ccccc3C(F)(F)F)CC2)c1	1.5µM*	3%	-1%	12%	2	-4
CC1CCN(C(=O)CS(=O)(=O)Cc2ccccc2)CC1	382%	?	103%	?	35*	77*
COc1ccc(-c2nsc3c(N4CCCCC4)ncnc23)cc1	?	?	185%	?	58*	100*
C#CCOCCOCCOCCNc1nc(N2CCN(C(=O)Cn3cc(CC(C)O)nn3)CC2)nc(N2CCN(C(=O)[C@H](C)n3cc(CCCN=C(N)N)nn3)CC2)n1 (some centres undefined)	12µM*	-4%	-2%	1%	-7	-15
O=C1CCCN1c1ccc(S(=O)(=O)NCCOc2ccccc2)cc1	?	-14%	-27%	17%	-2	-2
COc1ccc2[nH]c(=O)c(-c3nnn(-c4ccccc4)n3)cc2c1	?	.	8%	.	2	24
O=C(Nc1ccc(Oc2cccc(C(F)(F)F)c2)nc1)c1ccccc1	15µM*	?	10µM*	?	-3	-2
CCC(=O)N/N=C/c1ccc(OS(=O)(=O)c2ccccc2)cc1	?	?	10µM*	-3%	-2	-10
Cn1cccc1Cc1nnc(SCC(=O)Nc2ccc(F)cc2)n1CCc1ccccc1	?	-23%	?	11%	-5	-14
COCCOC(=O)c1nccnc1C(=O)Nc1ccc(S(=O)(=O)N2CCOCC2)cc1	22%	.	3%	.	-1	-5
N#C/C(=C\c1ccc([N+](=O)[O-])o1)C(=O)Nc1ccc(F)cc1	4%	?	-11%	-10%	13	35
C/C(=N/NC(=O)c1cccs1)c1c(C)[nH]n(-c2nc3ccccc3s2)c1=O	-39%	4.6µM*	92%	?	11	20
Cc1nc2nc(C(F)(F)F)[nH]n2c(=O)c1Cc1ccccc1	.	.	.	4%[46.1 µM]	.	.
O=C(CSc1ccc(-c2ccco2)nn1)N1CCCCC1	12%	13%	40%	31%	61*	62*
COc1ccc(N(CC(=O)Nc2cc(C)ccc2C)S(=O)(=O)c2ccc(OC)c(OC)c2)cc1	.	.	.	-15%[46.1 µM]	.	.
Cc1cc(C(=O)CN2CCC(C)CC2)c(C)n1-c1ccccc1F	-32%	?	89%	?	2	-5
O=C(NC1CCN(Cc2ccc(Cl)cc2)CC1)c1cn(-c2ccccc2)nc1-c1cccnc1	?	.	1.9µM*	.	.	.
Cc1cccnc1NC(=O)c1ccc(S(=O)(=O)NCc2ccco2)cc1	31%	-9%[46.1 µM]	22%	7%	.	.
CC(C)N(C(C)C)S(=O)(=O)c1ccc(Cl)nc1	-1%	13%[46.1 µM]	-3%	-5%	11	-9
COCCn1nc2cc(C(=O)NCC34CC5CC(CC(C5)C3)C4)ccc2c1OC	-3%	.	?	.	2	21
Nc1c(C(=O)Nc2ccccc2)sc2nc(-c3cccnc3)ccc12	32%	.	29%	.	49*	70*
CCC(Sc1nnc2c3ccccc3n(CC)c2n1)C(=O)Nc1nnc(C(C)C)s1 (centres undefined)	.	4%[46.1 µM]	.	5%[46.1 µM]	.	.
COc1ccc(NC(=O)c2cc(CC(C)C)on2)cc1OC	?	.	99%	.	42*	+
